# Reference: PubChem BioAssay (NCI)
# About 83,000 compounds went through this panel and 20% of them were active in at least one assay; those are over-represented in the sample as a whole.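 Assay: single dose, 48 h. Readout: percent growth (0 = no net growth; negative = cell death). Active: <10.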 Values without a mark were called inactive. The source made the active and inactive calls.
# Assays:
# Test in all cases: NCI-60 one-dose screen, 48 h (100 = growth as untreated, 0 = no growth, -100 = all killed)
# Settings in all cases: 10 µM unless noted
# RPMI-8226 leukemia = test system: RPMI-8226 leukemia
# OVCAR-8 ovarian = test system: OVCAR-8 ovarian
# OVCAR-5 ovarian = test system: OVCAR-5 ovarian
# OVCAR-4 ovarian = test system: OVCAR-4 ovarian
# SK-OV-3 ovarian = test system: SK-OV-3 ovarian
# IGROV1 ovarian = test system: IGROV1 ovarian
# OVCAR-3 ovarian = test system: OVCAR-3 ovarian
# HS 578T breast = test system: HS 578T breast
# NCI/ADR-RES ovarian = test system: NCI/ADR-RES ovarian
# T-47D breast = test system: T-47D breast
# BT-549 breast = test system: BT-549 breast
# MDA-MB-435 melanoma = test system: MDA-MB-435 melanoma
# SW-620 colon = test system: SW-620 colon
# MCF7 breast = test system: MCF7 breast
# HCT-116 colon = test system: HCT-116 colon
# HCC-2998 colon = test system: HCC-2998 colon
# KM12 colon = test system: KM12 colon
SMILES,growth (RPMI-8226 leukemia),growth (OVCAR-8 ovarian),growth (OVCAR-5 ovarian),growth (OVCAR-4 ovarian),growth (SK-OV-3 ovarian),growth (IGROV1 ovarian),growth (OVCAR-3 ovarian),growth (HS 578T breast),growth (NCI/ADR-RES ovarian),growth (T-47D breast),growth (BT-549 breast),growth (MDA-MB-435 melanoma),growth (SW-620 colon),growth (MCF7 breast),growth (HCT-116 colon),growth (HCC-2998 colon),growth (KM12 colon)
Nc1cc(N)c2cccnc2c1O,88%,68.6%,96%,91.2%,101%,66.7%,89%,63.6%,71.7%,93.4%,90.3%,-83.9% (active),60%,46.3%,51.7%,77.1%,81.6%
Nc1ncc(C#Cc2cncc(NC(=O)c3cccc(C(F)(F)F)c3)c2)c2cccnc12,60.7%,47.5%,52.9%,25.6%,67.3%,40.4%,84.6%,27%,66.1%,76.3%,–,22.9%,49.3%,4.41% (active),21.8%,47.1%,19%
COc1ccc(C2CC(c3cccc(Nc4ccncc4)c3)=NN2c2cc(Cl)cc(Cl)c2)cc1 (centres undefined),14.9%,-31.8% (active),82.5%,28.2%,75%,17.3%,49%,56.7%,66.8%,73.8%,109%,-77.1% (active),-87.5% (active),-31.7% (active),–,-46.5% (active),-80% (active)
O=C(N/N=C/c1cccc(O)c1)c1ccccc1Nc1cccc(C(F)(F)F)c1,87.5%,75%,92.3%,58.9%,78.4%,95.3%,62.1%,91.8%,83.4%,52%,67.3%,88.8%,95.1%,73.4%,83.4%,82.7%,81.5%
COc1ccc(/C=N/NC(=O)c2cccc3cc[nH]c23)cc1O,-19.4% (active),48.8%,87.8%,49.6%,26.1%,36.4%,1.58% (active),15.2%,-7.64% (active),41.4%,–,-21.4% (active),29.8%,8.85% (active),21.8%,55.4%,29.8%
CC1=CC2(C)/C=C(C)/C=C\CC(O)/C=C3/C=CC(=C4C(=O)OC2(CC1C)C4=O)OC3 (centres undefined),-23.8% (active),0.804% (active),-57.9% (active),-40.6% (active),94.6%,-49.1% (active),-100% (active),-34% (active),-61.8% (active),-33.9% (active),-17.1% (active),–,-88.5% (active),-21.9% (active),-100% (active),–,10.2%
Cc1nc2sc(C(=O)Nc3ccccc3)c(N)c2cc1C(=O)c1ccc(C(F)(F)F)cc1,102%,101%,97.9%,87.3%,69.3%,101%,110%,85.6%,99%,97.2%,100%,94.1%,99.5%,90.7%,76.8%,–,108%
CCCC/C(=N\N=C(N)N)c1ccc(F)cc1,36%,33.6%,50.5%,39.7%,13.7%,45%,-11.4% (active),26.1%,7.48% (active),38.9%,21.6%,-19.8% (active),23.8%,13.1%,21.1%,37%,15.7%
Nc1c(C(=O)Nc2ccc(Cl)cc2)cc(-c2nc3ccccc3s2)c(=O)n1NS(=O)(=O)c1ccc(Cl)cc1,92.6%,100%,101%,94.4%,101%,97.4%,105%,98.4%,105%,92.9%,122%,–,96.9%,84.2%,98.6%,107%,99%
CCNNC(=O)[C@@H]1[C@H](c2cc(OC)c(OC)c(OC)c2)c2cc3c(cc2[C@H](O)[C@H]1CO)OCO3,32.8%,-13.3% (active),33.6%,35.2%,1.47% (active),20.8%,-47.8% (active),23.1%,-13.7% (active),80.6%,-27.2% (active),-26.9% (active),20.5%,10.2%,0.945% (active),6.02% (active),-5.82% (active)
CC1(C)CC[C@]2(C(=O)NCC#CCN3CCOCC3)CC[C@]3(C)C(=CC[C@@H]4[C@@]5(C)Cc6c([nH]c7ccccc67)C(C)(C)[C@@H]5CC[C@]43C)[C@@H]2C1,57.9%,90.8%,99.6%,91%,97.8%,116%,95.1%,107%,97%,75.2%,101%,83.1%,103%,81.1%,73.9%,–,91.3%
